Hits are enriched below; roughly 19% of the tested compounds scored in any of these assays.
MCF10A rerep: inducers of DNA re-replication in MCF 10A breast cells | MCF 10A DNA re-replication, Hoechst nuclear intensity, 48 h | Potency, µM (highest dose often 46.1 µM), inactives show at the highest dose activity, positive = re-replication, hits mostly activators | hit rate 2.9% among 350,000; note: potency is the fitted concentration of half-maximal effect; % of control where 0% means no effect; nearly all actives have a fitted effect of over 50% in size
SW480 rerep: induces DNA re-replication in SW480 colon adenocarcinoma cells; SW480 DNA re-replication, Hoechst DNA content imaging, 48 h; Potency, µM (highest dose often 46.1 µM), inactives show at the top dose re-replication activation, usual class: activators; hit rate 1.8% among 340,000; note: potency is the fitted concentration of half-maximal effect; % of control where 0% means no effect; nearly all actives have a fitted effect of over 55% in size
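Per well, 250 cells were exposed to pinned compound for 48 hr. Nuclear DNA was visualised with Hoechst (40 min, 37 C) and total object intensity recorded by fluorescence scanning.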
Chronic BCR inh: blocks chronic active B-cell receptor signaling; hit rate 0.05% among 340,000; Potency, µM (highest dose often 46.1 µM), inactives show at the top dose activity change, negative = inhibition, most hits filed as inhibitors; ABC-DLBCL IkBa-CBG/CBR reporter, luminescence ratio, 4 h; active = well fitted inhibition curve with a large enough effect in the signal ratio, with a control signal flat, not every such curve was filed as active; inconclusive = small, poorly fitted or top-dose-only effect, or effect the other way, or a change in a side signal; the % refers to the signal ratio;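 note: potency is the fitted concentration of half-maximal effect; plate controls were basal doxycycline-induced cells for no effect and cells given 10 µM MG132 for full effect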
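Doxycycline induced both beetle luciferases in TMD8 lymphoma cells; IKK-driven degradation limits the IkappaBalpha-fused green signal, while red luminescence normalises for cell number and nonspecific effects. Compounds tested up to 46 uM, 4 hrs.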
DT40 TDP1 CPT: growth inhibition of DT40 Tdp1-/-;hTDP1 cells with camptothecin (screen for TDP1 inhibitors); chicken DT40 Tdp1-/-;hTDP1 cells + 20 nM CPT, ATP luminescence, 48 h; Potency, µM (titrated, usually from 46.2 µM), for inactives: top-dose activity change, negative = growth inhibition, hits mostly inhibitors; AID 686979; hit rate 12% among 420,000; note: potency is the fitted concentration of half-maximal effect; % is set by controls: 0 for no effect and ±100 for the full control effect; nearly all actives have a fitted effect of over 55% in size
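Chicken DT40 Tdp1-/- cells complemented with human TDP1, 400 cells/well, exposed to compounds plus 20 nM camptothecin for at least 48 h at 37 C; viability read as ATP content by CellTiter-Glo luminescence.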
IL1B secr inh: inflammasome signaling inhibition, IL-1 beta readout. activity change, % at 57.5 µM. THP-1 LPS/ATP IL-1B secretion, AlphaLISA, 16 h; stronger effect = lower value. hit rate 4.7% among 360,000; in the data active = activity change below about -50%; inconclusive = mostly about -30% to -49%; note: % is set by controls: 0 for no effect and ±100 for the full control effect
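Secreted IL-1B measured by AlphaLISA bead assay after 16 h compound exposure of THP-1 cells; compounds (final up to 57.5 uM) added 1 h before LPS (250 ng/mL) and ATP (1.25 mM) stimulation; lower signal means less secretion.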
TDP1 cell noCPT: qHTS for Inhibitors of human tyrosyl-DNA phosphodiesterase 1 (TDP1): qHTS in cells in absence of CPT; Potency, µM (highest dose often 46.2 µM), without a hit: at the highest dose activity change, negative = growth inhibition, most hits filed as inhibitors; hit rate 15% among 420,000; AID 686978, 2013; DT40 Tdp1-/- hTDP1 cells, no CPT, ATP luminescence, 48 h; note: potency is the fitted concentration of half-maximal effect; % is set by controls: 0 for no effect and ±100 for the full control effect; nearly all actives have a fitted effect of over 55% in size
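Stably hTDP1-transfected Tdp1-null chicken DT40 cells were treated with library compounds minus camptothecin and grown for at least 48 hr at 37 °C, after which cellular ATP was quantified by luminescence.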
* = called active by the depositor; ? = inconclusive; · = not tested or not shown; [ ] = remark or other dose. Unless noted, calls come from the whole dose curve; as a rule, active = well fitted curve in the direction sought with a large enough effect; inconclusive = small, poorly fitted or top-dose-only effect, or another doubt; inactive = no such curve, though single readings can be large; an effect the other way counts as inactive or inconclusive.

SMILES	MCF10A rerep	SW480 rerep	Chronic BCR inh	DT40 TDP1 CPT	IL1B secr inh	TDP1 cell noCPT
COc1ccccc1C(=O)Nc1ccnn1C1CCN(Cc2cc(C)c(C)cc2C)CC1	?	?	-12%	?	-11	18µM*
Cc1cc2c(ccc3[nH]onc32)n1	1%	-9%	?	-25%	-60*	?
C[C@@H]1CN([C@H](C)CO)C(=O)CCCn2nncc2CO[C@H]1CN(C)Cc1cccc(O)c1	·	·	·	3%	-18	-5%
Cc1cc(C)cc(S(=O)(=O)c2cn(C)c3cc(N4CCN(C)CC4)c(F)cc3c2=O)c1	23µM*	-10%	-2%	?	4	?
Cc1cccc(S(=O)(=O)c2cn(C)c3cc(N4CCN(c5ccccc5)CC4)c(F)cc3c2=O)c1	·	·	·	4%	·	-15%
COc1ccc(NC(=S)NCCc2c(C)[nH]c3ccc(OC)cc23)cc1	-10%	-9%	-2%	?	-52*	?
COc1cc(C(=O)N2CCN(c3cc(Cl)ccc3Cl)CC2)cc(OC)c1OC	?	1.2µM*	?	0.52µM*	66	0.41µM*
CCCn1c(=NC(=O)CCS(=O)(=O)c2ccccc2)sc2cc(S(N)(=O)=O)ccc21	?	26%	-3%	21µM*	14	21µM*
Cc1ccccc1C(=O)Nc1ccc(N(C)C)c2ccccc12	0%	2%	?	?	-12	3.7µM*
COc1ccc(NC(=O)N(C)C[C@H]2Oc3c(NC(=O)c4ccncc4)cccc3C(=O)N([C@H](C)CO)C[C@@H]2C)cc1	1%	-9%	?	0.023µM*	-7	-1%
CC(Sc1nn(-c2ccccc2)c(=S)s1)C(=O)NCC1CCCO1 (configuration not stated)	15%	-17%	-1%	-22%	-6	-27%
Cc1nn(C)c(C)c1/C=C/C(=O)c1ccc(Cl)cc1Cl	-41%	1%	?	8.2µM*	-68*	13µM*
O=C(NCCc1ccccc1)c1ccc2c(c1)CCN2S(=O)(=O)c1ccccc1	·	·	·	21µM*	·	15µM*
Cc1cc(C(=O)NCCc2ccc(S(=O)(=O)NC(=O)NN3CCCCCC3)cc2)no1	12%	2%	·	?	·	?
COCc1ccc(CN2Cc3ccccc3OC(c3ccccc3F)C2)o1 (configuration not stated)	·	·	·	4%[9.04 µM]	·	-30%
CC(=NNC(N)=S)c1ccc2cc3c(cc2c1)OCO3	·	·	·	23µM*	?	10µM*
COc1ccccc1NC(=O)CN1CCN(C(=O)C2CCCO2)CC1 (configuration not stated)	-1%	2%	0%	3%	0	9%
Cc1ccc(N(C(=O)CNC(=O)c2ccco2)C(C(=O)NC2CCCCC2)c2ccncc2)cc1F (configuration not stated)	-13%	25%	4%	9%	-8	4%
C#CCn1c(=NC(=O)c2ccco2)sc2cccc(Cl)c21	?	27%	?	-7%	17	-18%
Cc1sc(NC(=O)CSC2=NCCS2)nc1-c1ccccc1	8.9µM*	0%	?	-23%	-97*	?
CCOc1c(/C=C(\C#N)C(N)=O)c2ccccc2n1CC	?	·	-10%	?	10	?
CC1Cc2nc(SCC(=O)N3CCN(c4ccccc4)CC3)n(CCc3ccccc3)c(=O)c2S1 (configuration not stated)	6%	-3%	?	18µM*	-20	13µM*
COc1cc(OC)cc(C2=Cc3ccccc3C(CC(=O)c3ccco3)N2c2ccc(-c3cncnc3)cc2)c1 (configuration not stated)	·	·	·	8.2µM*	-7	?
COc1cccc(N2CCN(S(=O)(=O)c3ccc(-c4coc(C)n4)cc3)CC2)c1	?	5%	?	?	6	21µM*
CCOC(=O)c1nc(Nc2ccc(C(=O)O)cc2)c2ccccc2n1	-3%	0%	?	-2%	41	-23%
SMILES	MCF10A rerep	SW480 rerep	Chronic BCR inh	DT40 TDP1 CPT	IL1B secr inh	TDP1 cell noCPT
COc1ccc(S(=O)(=O)NC(=O)C2(C)CCN2C(=O)Cc2cc(C)cc(C)c2)cc1OC (configuration not stated)	·	·	·	1%	14	4%
O=C(COC(=O)C1CCN(C(=O)c2ccc(Cl)cc2)CC1)Nc1ccccc1F	-4%	0%	1%	-4%	-24	-1%
COc1cc(C2c3c(-c4ccccc4O)n[nH]c3C(=O)N2Cc2ccco2)cc(OC)c1OC (configuration not stated)	4%	15%	0%	-6%	3	0%
CCN(c1ccc(Cl)cc1)S(=O)(=O)c1nnc(NC(=O)c2ccccc2C)s1	·	·	·	16µM*	·	15µM*
CCCn1c(N)c(N(CCOC)C(=O)Cc2ccc(S(=O)(=O)N3CCOCC3)s2)c(=O)[nH]c1=O	-1%	-5%	10%	-4%	-3	-3%
O=C(NCc1ccncc1)C1Cc2c(-c3ccc4c(c3)OCO4)ccnc2O1 (configuration not stated)	·	·	·	?	8	13µM*
COc1ccc(N2CCN(Cc3cc(=O)oc4ccc(OC)cc34)CC2)cc1	·	·	·	-18%	·	-25%
O=C(COc1ccc(Cl)cc1)NCCc1csc(-c2ccc(F)cc2)n1	·	·	·	16µM*	·	15µM*
CCOC(=O)C1CCCN(C2=NC(=O)/C(=C/c3ccc(OC)c(OC)c3)S2)C1 (configuration not stated)	-2%	4%	0%	?	17	9.2µM*
Cc1cc(Cl)c(OCCCNC2CCCC2)c(Br)c1	21%	?	-17%	?	-73*	?
Oc1cc(CNC2CCCCC2)c(O)cc1CNC1CCCCC1	-12%	?	·	18µM*	-19	5.8µM*
O=C(Nc1ccc(Cl)cc1F)C1CCN(S(=O)(=O)c2cccc3nonc23)CC1	-6%	1%	?	4%	1	-18%
Cn1c(=O)[nH]c(=O)c2c1nc1n2CCCN1Cc1ccccc1	-1%	-26%	-1%	-12%	6	-22%
Clc1nccc2c1ccc1ccccc12	·	·	·	-13%	·	4%
COc1ccc(NC(=O)C2(c3cccs3)CCOCC2)cc1	3%	24%	-1%	-2%	37	3%
